Experimental findings from PubChem BioAssay AID720534 (National Center for Advancing Translational Sciences (NCATS), 2013) are described below.

Hit rate of the full screen: of about 1,600 compounds, about 990 (62%) were called active. About 30% were inconclusive and are not listed. Calls follow the shape of the dose curve; as a rule, active = well fitted inhibition curve with a large enough effect; inconclusive = small, poorly fitted or top-dose-only effect; inactive = no such curve, though single readings can be large or run the other way. So high a share suggests a set chosen from earlier hits. The full list was thinned out, with actives kept by preference.
Potency is read from the fitted curve at half-maximal effect.

This experiment is described as follows: qHTS for Inhibitors of TGF-b: Confirmation of Cherry Picks. Also: nearly all actives have a fitted effect of over 65% in size. As to conditions: HepG2 CAGA-GFP TGF-b reporter, GFP fluorescence, 18 h; cells stimulated with TGF-beta, 500 pg/mL. An excerpt:
TGF-b is a main component in the TGF-b signaling pathway which plays diverse roles in cellular and development pathways. TGF-b is mediated through transcription factors called "Smads". Although the Smad-dependent pathway is the primary canonical TGF-b signaling mode, TGF-b1 can also activate alternative signaling pathways, including those involving MAPK (ERK, JNK and p38). This interaction may mediate or enhance Smad-dependent responses, or can exert Smad-independent effects. The complexity of this signaling cascade allows the TGF-b superfamily to perform unique, overlapping or redundant functions. We believe that targeting the TGF-beta pathway at the Smad-transcription factor level may eliminate the consequences of disrupting the entire pathway and offer specificity without affecting other signaling pathways. Smad3 is the primary transducer of TGF-b's signals and Smad3 regulates many functions attributed to TGF-b signaling. We hypothesize that Smad3 inhibitors will selectively eliminate Smad3-specific TGF-beta signals without undesired off-target effects. We aim to identify Smad3-small molecule antagonists using a quantitative high throughput screening (qHTS) approach. In this assay, hits identified from the primary screen were re-tested. MH087449NIH Chemical Genomics Center [NCGC] NIH Molecular Libraries Probe Centers Network [MLPCN] MLPCN Grant: MH087449 Assay Submitter (PI): Sushil Rane, National Institute of Diabetes and Kidney Diseases
Suspensions of trypsinized HEPG2 CAGA-GFP cells were dispensed into white, tissue culture-treated, solid 1536-well plates at 5uL/well (1000 cells/well final concentration) in DMEM medium supplemented with 1% FBS. Plates were incubated at 37 degrees C for 2 hours, after which 23 nL of compounds or DMSO were delivered to each well using a pin tool. One uL of recombinant TGF-beta in DMEM (1% FBS) was then dispensed (500 pg/mL final concentration), and plates were incubated at 37 degrees C for 18 hours. The plates were measured on an Acumen eX3 Explorer plate reader for GFP fluorescence (ex488/em500-530). GFP values were calculated by determining the mean GFP fluorescence of individual cells, and compiling these values for each well to determine a total well GFP signal. The %Activity was determined from the corrected fluorescence values. A titration of the known TGF-B inhibitor SB431542 was included to monitor plate performance, while unstimulated HEPG2 (-TGF-B) control wells were used to normalize %Activity of identified inhibitors; unstimulated wells corresponded to 100%Activity (full inhibition), while stimulated cell controls (+DMSO) were used to normalize 0%Activity (no inhibition). Concentration-response curves were fitted to the signals arising from the resulting fluorescence. The concentration-effect curves were then classified based on curve quality (r2), response magnitude and degree of measured activity, and compounds were subsequently categorized based on their curve class.
Take `O=Cc1cn(Cc2ccc(F)cc2Cl)c2ccccc12`: the Potency was 9.2 µM (active).
With `CC[C@H]1CN2CCc3cc(OC)c(OC)cc3[C@@H]2C[C@@H]1C[C@H]1NCCc2cc(OC)c(OC)cc21` the figure was 0.0231 µM (active).
With `CN(C(=O)c1cccc(NC(=O)Cc2cccc([N+](=O)[O-])c2)c1)C1CCCCC1` the figure was 13 µM (active); with `CCC(C)(O)C(=O)OC1C(=O)OC2CC3C(C)=CC(=O)C(O)C3(C)C3C4(O)OCC23C1C(C)C4O` (stereo not given), 0.291 µM (active); with `COC(=O)C1=C(c2cc3ccccc3o2)C[C@@H]2CC[C@H]1N2C(=O)NC1CCCCC1`, 20.6 µM (active).
